The target of the assay is Voltage-dependent N-type calcium channel subunit alpha-1B (Homo sapiens) (UniProt Q00975). In words: inhibitors of Mint1-CaV2.2 protein interaction, biochemical, HTRF (AID 2073). As to conditions: at 20 µM, stronger effect = higher value.

About 570 (0.2%) of roughly 290,000 compounds were called active. Not shown: some 1% with an inconclusive outcome. Cut-off read from the data, not from the text of the source: active = inhibition mostly above about 51% (no sharp cut-off); inconclusive = no clear call, values can overlap the other calls; inactive = mostly below about 53%. The entries come from a sample that favours actives as a whole.

Chain of Voltage-dependent N-type calcium channel subunit alpha-1B (Homo sapiens) (Q00975 whole entry, looked up): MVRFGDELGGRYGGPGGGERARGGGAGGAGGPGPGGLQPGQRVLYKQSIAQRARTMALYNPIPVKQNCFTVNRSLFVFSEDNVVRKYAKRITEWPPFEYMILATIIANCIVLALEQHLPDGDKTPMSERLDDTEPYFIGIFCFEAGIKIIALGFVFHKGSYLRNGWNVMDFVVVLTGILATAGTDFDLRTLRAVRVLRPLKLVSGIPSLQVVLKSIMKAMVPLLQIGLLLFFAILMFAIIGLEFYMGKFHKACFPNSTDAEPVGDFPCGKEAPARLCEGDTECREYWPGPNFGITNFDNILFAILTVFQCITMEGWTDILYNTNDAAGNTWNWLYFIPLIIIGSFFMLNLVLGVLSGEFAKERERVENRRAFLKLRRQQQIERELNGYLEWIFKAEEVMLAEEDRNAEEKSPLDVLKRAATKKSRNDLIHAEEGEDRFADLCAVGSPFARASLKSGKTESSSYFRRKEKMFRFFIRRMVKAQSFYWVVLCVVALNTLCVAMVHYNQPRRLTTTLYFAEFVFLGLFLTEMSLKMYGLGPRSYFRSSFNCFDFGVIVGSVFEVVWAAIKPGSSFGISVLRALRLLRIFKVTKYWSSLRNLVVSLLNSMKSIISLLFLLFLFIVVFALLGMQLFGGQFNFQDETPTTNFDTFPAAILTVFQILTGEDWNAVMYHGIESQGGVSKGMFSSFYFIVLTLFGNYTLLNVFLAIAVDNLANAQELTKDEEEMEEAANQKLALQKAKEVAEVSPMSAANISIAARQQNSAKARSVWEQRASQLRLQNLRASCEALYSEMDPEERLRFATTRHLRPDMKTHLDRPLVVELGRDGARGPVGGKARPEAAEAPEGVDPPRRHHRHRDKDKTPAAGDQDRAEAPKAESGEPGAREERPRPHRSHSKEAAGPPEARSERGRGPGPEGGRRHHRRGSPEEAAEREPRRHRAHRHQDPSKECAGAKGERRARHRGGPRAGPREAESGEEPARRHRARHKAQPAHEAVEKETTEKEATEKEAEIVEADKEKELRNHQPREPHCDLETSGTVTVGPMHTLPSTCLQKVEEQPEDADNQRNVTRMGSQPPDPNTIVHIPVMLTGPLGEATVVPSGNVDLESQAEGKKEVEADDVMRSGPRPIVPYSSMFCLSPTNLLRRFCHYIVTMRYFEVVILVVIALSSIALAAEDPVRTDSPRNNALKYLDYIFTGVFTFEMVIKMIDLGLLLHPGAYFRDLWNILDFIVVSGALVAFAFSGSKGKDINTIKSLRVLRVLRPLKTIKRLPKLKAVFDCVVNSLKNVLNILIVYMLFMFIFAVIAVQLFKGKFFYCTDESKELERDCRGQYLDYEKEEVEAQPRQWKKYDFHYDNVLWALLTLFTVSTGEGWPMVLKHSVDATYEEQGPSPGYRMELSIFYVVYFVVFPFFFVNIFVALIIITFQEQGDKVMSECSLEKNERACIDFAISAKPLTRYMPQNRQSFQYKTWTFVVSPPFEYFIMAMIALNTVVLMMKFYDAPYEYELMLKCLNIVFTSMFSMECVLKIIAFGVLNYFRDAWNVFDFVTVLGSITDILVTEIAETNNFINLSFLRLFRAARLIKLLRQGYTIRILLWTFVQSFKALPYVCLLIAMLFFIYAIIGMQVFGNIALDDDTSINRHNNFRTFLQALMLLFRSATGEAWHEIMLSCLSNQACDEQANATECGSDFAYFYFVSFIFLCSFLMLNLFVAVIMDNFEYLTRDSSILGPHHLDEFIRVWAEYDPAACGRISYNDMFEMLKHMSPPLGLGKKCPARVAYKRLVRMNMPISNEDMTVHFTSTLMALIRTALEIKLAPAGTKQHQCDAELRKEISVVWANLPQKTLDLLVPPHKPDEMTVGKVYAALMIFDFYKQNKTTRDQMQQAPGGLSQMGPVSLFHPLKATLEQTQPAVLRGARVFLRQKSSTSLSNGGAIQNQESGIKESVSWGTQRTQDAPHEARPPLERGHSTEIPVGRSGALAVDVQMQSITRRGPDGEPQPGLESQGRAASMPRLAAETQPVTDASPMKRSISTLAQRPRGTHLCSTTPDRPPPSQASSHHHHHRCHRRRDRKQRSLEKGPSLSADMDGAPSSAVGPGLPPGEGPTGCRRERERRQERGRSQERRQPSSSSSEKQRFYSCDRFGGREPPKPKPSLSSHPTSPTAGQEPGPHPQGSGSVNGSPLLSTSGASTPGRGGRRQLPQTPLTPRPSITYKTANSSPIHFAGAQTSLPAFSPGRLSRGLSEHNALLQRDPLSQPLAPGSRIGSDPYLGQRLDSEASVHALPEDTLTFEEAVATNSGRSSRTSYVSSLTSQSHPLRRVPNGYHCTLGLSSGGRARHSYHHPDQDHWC

Consider `CC(=O)Nc1ccc(NC(=O)c2cc(-c3cc(C)c(C)cc3O)n[nH]2)cc1`, for which the inhibition is -5.1% (inactive). The same measure, in the same setting: with `COc1ccc(/C=C2\SC(=O)N(CCC(=O)Nc3ccc(S(=O)(=O)Nc4nccs4)cc3)C2=O)cc1` the figure was 25.3% (inactive); with `CNC(=S)Nc1ccc(Nc2ccccc2)cc1`, -5.3% (inactive); with `COc1ccc(-c2csc(NC(=O)CN3C(=O)CCC3=O)n2)c(OC)c1`, 6.5% (inactive). Same read-out and setting: as for `CCOC(=O)C1=C(Cc2ccc(OC)cc2)C(=O)c2ccccc2C1=O`, the figure is 61.9% (active).

`O=C(NN1C(=O)C2C3C=CC(C3)C2C1=O)c1ccncc1` (stereo not given): the inhibition was 5.7% (inactive). Still for that read-out and setting: with `COc1ccc(NC(=O)Nc2nnc(-c3ccncc3)s2)cc1` the figure was 3.4% (inactive); with `O=C(Nc1cccc(NC(=O)c2sc3ccccc3c2Cl)c1)c1ccco1`, 12.7% (inactive); with `O=C1C(Cc2ccccc2)NC(=S)N1Cc1ccccc1` (stereo not given), -4.6% (inactive).

As for `CN(C)C(=O)CCC(=O)N1CCCC(N2CCN(c3cccc(C(F)(F)F)c3)CC2)C1` (stereo not given), the inhibition is 5.4% (inactive).

`CCc1ccccc1N1CSC2=C(C#N)C(c3ccccc3F)CC(=O)N2C1` (stereo not given): the inhibition was 84.5% (active). Still for that read-out and setting: as for `COc1ccccc1S(=O)(=O)Cc1ccc(C(=O)N2CCCC2)o1`, the figure is 0.3% (inactive). The same measure, in the same setting: as for `NC(=O)c1ccc2c(=O)n3c(-c4cc(Cl)c(N)c(Cl)c4)csc3nc2c1`, the figure is -27% (inactive). Take `Oc1ccc(N=C/C=C/c2cccc(Br)c2)cc1-c1nc2ccccc2s1`: the inhibition is 66.6% (inactive). For the same compound, for the setting “measured here: average of repeat tests”, the inhibition stood at 5%. As for `Cc1cccc(C)c1NCc1n[nH]c(=S)n1-c1ccccc1`, the inhibition was -8.3% (inactive). Still for that read-out and setting: as for `CCCCc1c(C)c(C#N)c2[nH]c3ccccc3n2c1=O`, the figure is 16.9% (inactive). For `CC[N+](CC)(CC#Cc1ccccc1)CC(=O)c1ccc(Cl)cc1`, the inhibition was -0.1% (inactive). Still for that read-out and setting: as for `CC1(C)Cc2c(c(N3CCCC3)nc3sc4c(N5CCN(CCO)CC5)ncnc4c23)CO1`, the figure is -8.9% (inactive); as for `Cc1ccc(NC2SC(=O)N(CC(=O)O)C2=O)cc1` (stereo not given), -7.4% (inactive); as for `Cc1nn(C)c(Cl)c1CN1CCC(CO)(CC2CCCCO2)CC1` (stereo not given), 6.5% (inactive).

Consider `N#Cc1ccsc1NC(=O)CSc1nnnn1-c1ccc(O)cc1`, for which the inhibition was 50.6% (active). Take `O=C(c1cccc(C(=O)N(c2ccccn2)C2CCCCC2)c1)N(c1ccccn1)C1CCCCC1`: the inhibition is -10.9% (inactive). Same read-out and setting: as for `O=C(NCCc1c[nH]c2ccccc12)C(F)(F)C(F)F`, the figure is -6.3% (inactive); as for `O=C(/C(=N/N=C/c1ccc(O)c(O)c1O)c1ccccc1)c1ccccc1`, 66.2% (active); as for `CCCOC(=O)/C(=C\C=C\c1ccccc1)NC(=O)c1ccccc1`, -6.3% (inactive). Same read-out and setting: with `CN1CCN(c2c(F)cc3c(=O)c(C(=O)O)cn(CCF)c3c2F)CC1` the figure was 29.5% (inactive). Regarding `Cc1cc(C)c(NC(=O)CN2CCN(c3ccccn3)CC2)c(C)c1`, the inhibition was -1.2% (inactive).

With `CP(=O)(COC(=O)c1ccccc1)COC(=O)c1ccccc1`, the inhibition was -9.7% (inactive). The same measure, in the same setting: with `COC(=O)c1sccc1NC(=O)c1ccc(C)o1` the figure was 19.2% (inactive); with `N#Cc1c(N2CCCCC2)nc(N2CCCCC2)c2c1CCN(Cc1ccccc1)C2`, 16.2% (inactive). The same measure, in the same setting: as for `O=C(O)C1CCC(N2C(=O)c3cccc([N+](=O)[O-])c3C2=O)CC1` (stereo not given), the figure is 5.9% (inactive); as for `c1ccc2c(c1)CCN(CCCNc1nc3ccccc3n3cnnc13)C2`, 50.8% (active). The same measure, in the same setting: as for `CN1CCN(C(CC(=O)Nc2cccc(O)c2)C(=O)O)CC1` (stereo not given), the figure is 0.5% (inactive); as for `Cc1ccc(C(=O)N/N=C/c2c(O)ccc3ccccc23)cn1`, 14.1% (inactive). In the case of `Cc1ccc(CNC(=O)c2ccc3c(c2)NC(=O)CS3)cc1`, the inhibition was -5.9% (inactive). The same measure, in the same setting: with `O=c1cnnc(Nc2cccc(C(F)(F)F)c2)[nH]1` the figure was 2.4% (inactive); with `CCn1c(C)c(CS(=O)(=O)c2ccccc2)[nH]c1=O`, 73.9% (active). The same measure, in the same setting: as for `CCOC(=O)N1CCN(C(=O)CSc2nc3c(cnn3-c3ccc(C)cc3)c(=O)[nH]2)CC1`, the figure is 7.8% (inactive); as for `Nc1c(C(=O)N/N=C/c2ccccc2Cl)oc2nc(-c3ccccc3)cc(-c3ccco3)c12`, 45.6% (inactive); as for `COC(=O)c1sc2ccccc2c1NC(=O)c1ccc(S(=O)(=O)N2CCCCC2C)cc1` (stereo not given), -0.4% (inactive). On the same count and under the same terms, with `CCOc1cc(C(c2c(C)[nH][nH]c2=O)c2c(C)[nH][nH]c2=O)cc(Br)c1OC` the figure was 5.6% (inactive). For `O=C(COC(=O)c1ccc(NS(=O)(=O)c2cccs2)cc1)NCc1ccco1`, the inhibition was 59.4% (active). Same read-out and setting: as for `Cc1ccsc1/C=N/NC(=O)CO`, the figure is 7.8% (inactive); as for `Cc1cc(Cl)cc(Cl)c1OCC(=O)NCc1ccco1`, -1.4% (inactive); as for `COc1ccc(-c2nn(-c3ccccc3)cc2/C=C(\C#N)C(N)=O)cc1[N+](=O)[O-]`, 43.3% (inactive). For the compound `c1ccc(Cc2nnc3sc(-c4cccnc4)nn23)cc1`, the inhibition was -12.8% (inactive). As for `CC1=C(C(=O)O)N2C(=O)C(NC(=O)c3ccn(C)n3)C2SC1` (stereo not given), the inhibition was -8.1% (inactive). Still for that read-out and setting: as for `CC(C)c1csc(CN2CCC(CO)(Cc3cccc(F)c3)CC2)n1`, the figure is -1.1% (inactive); as for `O=C(N/N=C/c1ccc[nH]1)c1ccc(O)cc1`, 38.2% (inactive). Regarding `CC1=CC(=C(C#N)C#N)C=C(C)N1Cc1ccccc1`, the inhibition was -8.3% (inactive). On to `CCC1Oc2ccc(C)cc2N(CC(=O)N(Cc2ccncc2)Cc2ccco2)C1=O` (stereo not given), for which the inhibition is 10.2% (inactive). Still for that read-out and setting: as for `COc1cc(N=c2ssnc2Cl)c(OC)cc1Cl`, the figure is 46.5% (inactive); as for `CCCCCCc1nc(C(N)=O)c2[nH]c(=O)n(-c3ccccc3F)c2n1`, 10.4% (inactive); as for `O=C(Nc1cccc(S(=O)(=O)N2CCOCC2)c1)c1c2c(nc3ccccc13)CCC2`, 56% (active).

The values above are taken from PubChem BioAssay AID2073 (Sanford-Burnham Center for Chemical Genomics, 2009).
